# Source: PubChem BioAssay (EPA / NIEHS)
# Inconclusive results are not listed. The source made the active and inactive calls. How the source made its calls, unless noted: active means hit-call score of the fitted dose curve at least 0.9, where 1 is the maximum; inactive means score below 0.9.
# What was measured:
# [1] = ACEA_ER_80hr: ACEA Biosciences xCELLigence Real-Time Cell Analysis on Estrogen Receptor Agonism for Proliferation (AID 2282667; active means hit-call score of the fitted dose curve at least 0.9, where 1 is the maximum); settings: T47D proliferation, impedance (xCELLigence), 80 h
# Method in brief: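 T-47D cells monitored by electrical impedance (xCELLigence) with compound present throughout; 80 h timepoint, positive-direction fitting versus DMSO. Eight-point 1:4 dilutions from 100 uM final, duplicate plates.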
# [2] = ATG_CRE_CIS: Attagene CIS-FACTORIAL HepG2 Assay for human cAMP Responsive Element (CRE) binding protein 3 (AID 2282926); settings: HepG2 CRE cis-reporter, Attagene multiplexed mRNA; actives raise or lower the signal
# Method in brief: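 HepG2 cells transiently transfected with cis-element-driven multiple reporter transcription units; CRE reporter mRNA measured 24 h after dosing by RT-PCR, 6-FAM labelling, HpaI digestion and capillary electrophoresis. Bidirectional fit versus DMSO baseline.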
# [3] = biological target: CCAAT/enhancer-binding protein beta (Homo sapiens) (UniProt P17676); test: ATG_C_EBP_CIS: Attagene CIS-FACTORIAL HepG2 Assay for human CCAAT/Enhancer Binding Protein (C/EBP) beta (AID 2282927); settings: HepG2 Attagene cis-factorial transcription factor reporter; actives raise or lower the signal
# CCAAT/enhancer-binding protein beta (Homo sapiens), sequence (P17676 whole entry, looked up): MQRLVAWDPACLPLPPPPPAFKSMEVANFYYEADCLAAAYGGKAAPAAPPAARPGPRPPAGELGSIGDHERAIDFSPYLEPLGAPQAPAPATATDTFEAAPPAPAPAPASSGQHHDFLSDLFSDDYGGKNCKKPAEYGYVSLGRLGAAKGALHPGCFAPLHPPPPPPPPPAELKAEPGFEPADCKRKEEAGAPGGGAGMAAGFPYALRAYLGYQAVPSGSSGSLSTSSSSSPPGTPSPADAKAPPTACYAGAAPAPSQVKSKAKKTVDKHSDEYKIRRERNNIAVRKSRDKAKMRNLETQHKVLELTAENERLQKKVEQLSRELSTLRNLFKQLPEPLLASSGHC
# Method in brief: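 RT-PCR/capillary electrophoresis fluorescence of reporter mRNA, 24 h post-dose, in HepG2 cells carrying transfected cis-promoter reporter units. Bidirectional curve fitting against DMSO baseline captures gain or loss of signal.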
# [4] = ATG_CMV_CIS: Attagene CIS-FACTORIAL HepG2 Assay for human CMV (Internal Marker) (AID 2282928); settings: HepG2 CMV promoter reporter, transcription factor profiling; actives raise or lower the signal;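 further: endpoint acts as a background internal control marker rather than a target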
# Method in brief: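 After transient transfection of HepG2 with reporter transcription units driven by cis-regulatory promoters, cells receive test chemical for 24 h. Labeled reporter amplicons, digested with HpaI, are sized and quantified by capillary electrophoresis against DMSO.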
# [5] = biological target: Aryl hydrocarbon receptor (Homo sapiens) (UniProt P35869); test: ATG_Ahr_CIS: Attagene CIS-FACTORIAL HepG2 Assay for human Aryl Hydrocarbon Receptor (Ahr) (AID 2282930); settings: HepG2 AhR cis-factorial reporter transcription; actives raise or lower the signal
# Aryl hydrocarbon receptor (Homo sapiens), sequence (P35869 whole entry, looked up): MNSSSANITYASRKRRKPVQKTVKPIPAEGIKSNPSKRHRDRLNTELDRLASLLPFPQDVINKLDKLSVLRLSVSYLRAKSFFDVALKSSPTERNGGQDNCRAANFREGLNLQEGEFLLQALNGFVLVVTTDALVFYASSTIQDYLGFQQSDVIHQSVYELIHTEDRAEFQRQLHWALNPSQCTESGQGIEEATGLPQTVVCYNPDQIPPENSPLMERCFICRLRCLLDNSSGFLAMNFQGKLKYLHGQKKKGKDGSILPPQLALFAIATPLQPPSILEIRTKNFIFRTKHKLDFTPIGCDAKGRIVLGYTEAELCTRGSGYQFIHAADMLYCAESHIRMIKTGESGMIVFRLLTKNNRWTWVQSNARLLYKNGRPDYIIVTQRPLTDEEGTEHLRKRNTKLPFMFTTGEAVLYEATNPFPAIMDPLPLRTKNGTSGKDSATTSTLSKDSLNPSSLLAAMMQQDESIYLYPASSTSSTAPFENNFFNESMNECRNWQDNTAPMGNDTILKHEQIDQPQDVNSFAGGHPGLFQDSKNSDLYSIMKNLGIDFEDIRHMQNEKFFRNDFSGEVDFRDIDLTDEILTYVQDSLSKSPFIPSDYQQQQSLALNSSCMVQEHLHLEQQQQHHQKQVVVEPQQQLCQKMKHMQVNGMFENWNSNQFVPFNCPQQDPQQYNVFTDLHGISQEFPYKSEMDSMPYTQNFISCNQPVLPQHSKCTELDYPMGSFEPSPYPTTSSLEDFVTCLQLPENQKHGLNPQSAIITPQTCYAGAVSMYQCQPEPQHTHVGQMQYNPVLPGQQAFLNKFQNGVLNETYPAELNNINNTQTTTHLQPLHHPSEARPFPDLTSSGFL
# Method in brief: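 HepG2 cells transiently transfected with cis-element-driven multiplexed reporter transcription units; endogenous transcription factor activity measured as reporter mRNA 24 h after dosing. RT-PCR, 6-FAM labelling, HpaI digestion, capillary electrophoresis; bidirectional fitting versus DMSO baseline.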
# [6] = ATG_AP_1_CIS: Attagene CIS-FACTORIAL HepG2 Assay for human Activator Protein 1 (AP-1) (AID 2282931); settings: HepG2 Attagene cis-factorial AP-1 reporter mRNA; actives raise or lower the signal
# Method in brief: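 Reporter transcripts were measured 24 h after dosing by RT-PCR and capillary electrophoresis of fluorescent fragments. Cells: HepG2 carrying transfected cis-regulated reporter constructs reading endogenous factor activity. Gain or loss fitted against DMSO.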
# [7] = ATG_AP_2_CIS: Attagene CIS-FACTORIAL HepG2 Assay for human Activator Protein 2 (AP-2) (AID 2282932); settings: HepG2 AP-2 cis-reporter, Attagene transcription factor profiling; actives raise or lower the signal
# Method in brief: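 HepG2 cells were transiently transfected with multiple cis-promoter reporter transcription units and dosed for 24 h. Reporter mRNA was measured by RT-PCR with capillary electrophoresis fluorescence; bidirectional fits relative to DMSO baseline.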
# [8] = ATG_BRE_CIS: Attagene CIS-FACTORIAL HepG2 Assay for human Bone Morphogenetic Protein (BMP) Response Element (BRE) (AID 2282933); settings: HepG2 BMP response element reporter, Attagene transcription factor profiling; actives raise or lower the signal
# Method in brief: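 Transient MRTU transfection of human HepG2 liver cells; 24 h compound treatment; total RNA isolated, reverse-transcribed, PCR-amplified, 6-FAM labelled, HpaI-cut, capillary electrophoresis. DMSO = negative control/baseline, bidirectional fit.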
# [9] = biological target: Transcription factor E2F1 (Homo sapiens) (UniProt Q01094); test: ATG_E2F_CIS: Attagene CIS-FACTORIAL HepG2 Assay for human E2F Transcription Factor 1 (AID 2282935); settings: HepG2 Attagene cis-reporter, E2F reporter RNA transcripts; actives raise or lower the signal
# Transcription factor E2F1 (Homo sapiens), sequence (Q01094 whole entry, looked up): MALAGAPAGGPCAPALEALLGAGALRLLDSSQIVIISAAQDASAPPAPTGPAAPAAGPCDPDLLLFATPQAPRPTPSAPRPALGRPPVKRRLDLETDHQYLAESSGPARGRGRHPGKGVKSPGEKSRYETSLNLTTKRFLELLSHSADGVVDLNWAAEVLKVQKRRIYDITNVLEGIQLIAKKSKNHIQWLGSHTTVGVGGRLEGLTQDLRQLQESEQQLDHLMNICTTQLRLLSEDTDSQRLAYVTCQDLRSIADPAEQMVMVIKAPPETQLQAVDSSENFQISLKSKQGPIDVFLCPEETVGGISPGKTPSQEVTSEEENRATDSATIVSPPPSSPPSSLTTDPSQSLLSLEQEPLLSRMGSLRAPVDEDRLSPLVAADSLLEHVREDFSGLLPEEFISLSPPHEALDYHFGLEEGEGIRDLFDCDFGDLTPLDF
# Method in brief: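 HepG2 cells transiently transfected with multiplexed cis-element reporter units, dosed for 24 h. Reporter mRNA measured by RT-PCR, 6-FAM primer-extension labeling, HpaI digestion and capillary electrophoresis; bidirectional fit versus DMSO baseline.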
# [10] = ATG_E_Box_CIS: Attagene CIS-FACTORIAL HepG2 Assay for human Enhancer Box (E-box) (AID 2282936); settings: HepG2 E-box cis-reporter transcription, actives raise or lower the signal
# Method in brief: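 HepG2 cells transiently transfected with multiplexed cis-element reporter units sensing endogenous transcription factor activity; 24 h compound exposure. Reporter mRNA measured by RT-PCR, 6-FAM primer extension, HpaI digestion and capillary electrophoresis; bidirectional fit versus DMSO.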
# [11] = ATG_EGR_CIS: Attagene CIS-FACTORIAL HepG2 Assay for human Early Growth Response 1 (EGR1) (AID 2282938); settings: HepG2 Attagene CIS-FACTORIAL EGR reporter mRNA; actives raise or lower the signal
# Method in brief: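 Read-out: fluorescent reporter-mRNA fragments resolved by capillary electrophoresis after RT-PCR, 24 h post-dose in transiently transfected HepG2. Endogenous transcription-factor activity reported via cis-element-regulated reporter units; gain or loss fitted relative to DMSO.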
# [12] = ATG_M_19_CIS: Attagene CIS-FACTORIAL HepG2 Assay for M19 Transcription Factor (Internal Marker) (AID 2282939); settings: HepG2 Attagene CIS-FACTORIAL M19 internal marker reporter; actives raise or lower the signal
# Method in brief: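 Transfect HepG2 with MRTU reporter library → dose chemical, 24 h → isolate total RNA, reverse-transcribe with oligo(dT) → PCR, 6-FAM label, HpaI cut (2 h, 37 C) → capillary electrophoresis. Bidirectional fit vs DMSO.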
# [13] = ATG_ERE_CIS: Attagene CIS-FACTORIAL HepG2 Assay for Estrogen Response Element (ERE) (AID 2282940); settings: HepG2 ERE cis-reporter, Attagene RNA transcript; actives raise or lower the signal
# Method in brief: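 Transient MRTU transfection of human HepG2; cis-element promoters; 24 h dosing; total RNA → RT (oligo dT) → PCR → 6-FAM primer extension → HpaI digest → CE fluorescence. Bidirectional fit, DMSO baseline.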
# [14] = biological target: Hepatocyte nuclear factor 3-beta (Homo sapiens) (UniProt Q9Y261); test: ATG_FoxA2_CIS: Attagene CIS-FACTORIAL HepG2 Assay for human Forkhead box A2 (FOXA2) (AID 2282942); settings: HepG2 cis-reporter transcription factor activity, 24 h; actives raise or lower the signal
# Hepatocyte nuclear factor 3-beta (Homo sapiens), sequence (Q9Y261 whole entry, looked up): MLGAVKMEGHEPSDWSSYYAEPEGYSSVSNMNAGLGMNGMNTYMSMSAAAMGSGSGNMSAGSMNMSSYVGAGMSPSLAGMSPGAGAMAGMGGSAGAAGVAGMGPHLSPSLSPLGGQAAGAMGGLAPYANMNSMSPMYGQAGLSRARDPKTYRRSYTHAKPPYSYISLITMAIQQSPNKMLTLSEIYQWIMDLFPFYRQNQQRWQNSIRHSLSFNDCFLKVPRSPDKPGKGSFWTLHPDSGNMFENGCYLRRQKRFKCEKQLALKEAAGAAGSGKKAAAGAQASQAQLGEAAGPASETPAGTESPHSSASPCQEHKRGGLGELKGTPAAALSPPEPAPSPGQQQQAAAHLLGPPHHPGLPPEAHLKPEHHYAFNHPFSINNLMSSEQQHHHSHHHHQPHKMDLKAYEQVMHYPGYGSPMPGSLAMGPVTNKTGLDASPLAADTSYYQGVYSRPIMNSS
# Method in brief: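 Readout: fluorescent reporter transcripts resolved by capillary electrophoresis after RT-PCR. Transiently transfected HepG2, 24 h compound exposure, endogenous TF activity at cis promoter elements. Gain or loss of signal fitted relative to DMSO.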
# [15] = ATG_FoxO_CIS: Attagene CIS-FACTORIAL HepG2 Assay for human Forkhead box O (FoxO) (AID 2282943); settings: HepG2 Attagene cis-reporter, FoxO element, mRNA; actives raise or lower the signal
# Method in brief: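 HepG2 cells transiently transfected with cis-promoter-driven multiple reporter transcription units; 24 h after chemical dosing, reporter mRNA quantified by RT-PCR, fluorescent primer extension, HpaI digestion and capillary electrophoresis. Bidirectional fitting versus DMSO baseline.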
# [16] = ATG_GATA_CIS: Attagene CIS-FACTORIAL HepG2 Assay for human GATA Binding Protein (AID 2282944); settings: HepG2 GATA cis-element reporter, Attagene multiplex mRNA; actives raise or lower the signal
# Method in brief: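 Transient MRTU transfection, HepG2, 24 h compound exposure. Total RNA → oligo(dT) RT → PCR → 6-FAM primer extension → HpaI cut → CE. Bidirectional fit vs DMSO.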
# [17] = biological target: Retinoic acid receptor alpha (Homo sapiens) (UniProt P10276); test: ATG_DR5_RAR_CIS: Attagene CIS-FACTORIAL HepG2 Assay for human Retinoic Acid Receptor Alpha (RARE), DR5 submotif (AID 2282934); settings: HepG2 Attagene cis-factorial RARE DR5 reporter, mRNA; actives raise or lower the signal
# Retinoic acid receptor alpha (Homo sapiens), sequence (P10276 whole entry, looked up): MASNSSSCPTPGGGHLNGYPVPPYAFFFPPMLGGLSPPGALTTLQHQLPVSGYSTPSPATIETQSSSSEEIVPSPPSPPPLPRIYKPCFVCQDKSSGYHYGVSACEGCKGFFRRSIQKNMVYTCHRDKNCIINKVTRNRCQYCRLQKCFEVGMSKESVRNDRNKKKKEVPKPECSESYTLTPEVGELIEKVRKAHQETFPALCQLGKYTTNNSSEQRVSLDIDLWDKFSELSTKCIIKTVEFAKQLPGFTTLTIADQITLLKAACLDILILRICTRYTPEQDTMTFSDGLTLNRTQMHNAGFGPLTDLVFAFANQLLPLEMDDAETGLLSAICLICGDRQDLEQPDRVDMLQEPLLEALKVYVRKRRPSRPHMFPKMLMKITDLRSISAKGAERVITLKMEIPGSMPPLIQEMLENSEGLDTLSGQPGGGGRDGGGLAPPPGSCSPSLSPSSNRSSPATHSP
# Method in brief: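 HepG2 cells transiently transfected with multiplexed reporter units under cis (DR5 RARE) promoters, so endogenous transcription factor activity is measured. After 24 h compound exposure, reporter mRNA is quantified by RT-PCR with fluorescent labelling and capillary electrophoresis; bidirectional fitting versus DMSO.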
# [18] = ATG_M_61_CIS: Attagene CIS-FACTORIAL HepG2 Assay for M61 Transcription Factor (Internal Marker) (AID 2282937); settings: HepG2 Attagene CIS-FACTORIAL M61 internal marker reporter; actives raise or lower the signal
# Method in brief: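 Readout: fluorescent reporter mRNA fragments resolved by capillary electrophoresis after RT-PCR. Transiently transfected human HepG2 cells carried MRTU constructs reporting endogenous TF activity; 24 h chemical exposure; gain or loss of signal fitted relative to DMSO.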
# [19] = ATG_Ets_CIS: Attagene CIS-FACTORIAL HepG2 Assay for human Erythroblast Transformation Specific (ETS) (AID 2282941); settings: HepG2 ETS cis-reporter transcription, actives raise or lower the signal
# Method in brief: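 Human HepG2 hepatoma cells were transiently transfected with promoter-driven reporter constructs and treated for 24 hours. Reporter transcripts were quantified by RT-PCR with fluorescent primer extension; bidirectional curve fitting used DMSO as reference.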
structure (smiles),measurement,setting,value
c1ccc2sc(SSN3CCOCC3)nc2c1,outcome,[1],inactive
same,AC50,[2],146 µM (active)
same,outcome,[3],inactive
same,AC50,[4],64 µM (active)
same,AC50,[5],3.45 µM (active)
same,AC50,[6],43.2 µM (active)
same,AC50,[7],64.8 µM (active)
same,outcome,[8],inactive
same,outcome,[9],inactive
same,outcome,[10],inactive
same,AC50,[11],100 µM (active)
same,outcome,[12],inactive
same,outcome,[13],inactive
same,outcome,[14],inactive
same,AC50,[15],158 µM (active)
same,outcome,[16],inactive
Clc1cccnc1,outcome,[1],inactive
same,outcome,[2],inactive
same,outcome,[3],inactive
same,outcome,[4],inactive
same,outcome,[5],inactive
same,outcome,[6],inactive
same,outcome,[7],inactive
same,outcome,[8],inactive
same,outcome,[17],inactive
same,outcome,[9],inactive
same,outcome,[18],inactive
same,outcome,[11],inactive
same,outcome,[12],inactive
same,outcome,[13],inactive
same,outcome,[19],inactive
same,outcome,[14],inactive
same,outcome,[15],inactive
same,outcome,[16],inactive
N=C1C=CC(=C(c2ccc(N)cc2)c2ccc(N)cc2)C=C1,outcome,[1],inactive
same,outcome,[2],inactive
same,AC50,[3],168 µM (active)
same,AC50,[4],33.4 µM (active)
same,AC50,[5],8.36 µM (active)
same,outcome,[6],inactive
same,AC50,[7],24.7 µM (active)
same,outcome,[17],inactive
same,outcome,[9],inactive
same,AC50,[10],72.5 µM (active)
same,outcome,[11],inactive
same,AC50,[12],100 µM (active)
same,outcome,[13],inactive
same,AC50,[19],25.4 µM (active)
same,outcome,[14],inactive
same,AC50,[16],26.2 µM (active)
CC1OC(=O)C(C)OC1=O (stereo unspecified),AC50,[1],169 nM (active)
same,outcome,[2],inactive
same,outcome,[3],inactive
same,outcome,[4],inactive
same,outcome,[5],inactive
same,outcome,[6],inactive
same,outcome,[7],inactive
same,outcome,[8],inactive
same,outcome,[17],inactive
same,outcome,[9],inactive
same,outcome,[10],inactive
same,outcome,[11],inactive
same,outcome,[12],inactive
same,outcome,[13],inactive
same,outcome,[19],inactive
same,outcome,[14],inactive
same,outcome,[15],inactive
same,outcome,[16],inactive
CC(C)=CCCC(C)=CC#N,outcome,[1],inactive
same,outcome,[2],inactive
same,outcome,[3],inactive
same,outcome,[4],inactive
same,outcome,[5],inactive
same,outcome,[6],inactive
same,outcome,[7],inactive
same,outcome,[8],inactive
same,outcome,[17],inactive
same,outcome,[9],inactive
same,outcome,[10],inactive
same,outcome,[18],inactive
same,outcome,[11],inactive
same,outcome,[12],inactive
same,AC50,[13],172 µM (active)
same,outcome,[19],inactive
same,outcome,[14],inactive
same,outcome,[16],inactive
Cc1c(C(=O)c2c[nH]n(C)c2=O)ccc(S(C)(=O)=O)c1C1=NOCC1,outcome,[1],inactive
same,outcome,[2],inactive
same,outcome,[3],inactive
same,outcome,[4],inactive
same,outcome,[5],inactive
same,outcome,[6],inactive
same,outcome,[7],inactive
same,outcome,[8],inactive
same,outcome,[17],inactive
same,outcome,[9],inactive
same,outcome,[10],inactive
same,outcome,[18],inactive
same,outcome,[11],inactive
same,outcome,[12],inactive
same,outcome,[13],inactive
same,outcome,[14],inactive
same,outcome,[15],inactive
same,outcome,[16],inactive
Cc1cccc(C(C)(C)C)c1O,outcome,[1],inactive
same,outcome,[2],inactive
same,outcome,[3],inactive
same,outcome,[4],inactive
same,outcome,[5],inactive
same,outcome,[6],inactive
same,outcome,[7],inactive
same,outcome,[8],inactive
same,outcome,[17],inactive
same,outcome,[9],inactive
same,outcome,[18],inactive
same,outcome,[11],inactive
same,outcome,[12],inactive
same,outcome,[13],inactive
same,outcome,[19],inactive
same,outcome,[14],inactive
same,outcome,[15],inactive
same,outcome,[16],inactive
C=C(C)C(=O)OCCCCCCCCCCCC,outcome,[1],inactive
same,outcome,[2],inactive
same,outcome,[3],inactive
same,AC50,[4],100 µM (active)
same,outcome,[6],inactive
same,outcome,[7],inactive
same,outcome,[8],inactive
same,outcome,[17],inactive
same,outcome,[10],inactive
same,outcome,[18],inactive
same,outcome,[11],inactive
same,outcome,[12],inactive
same,outcome,[13],inactive
same,outcome,[19],inactive
same,outcome,[14],inactive
same,outcome,[15],inactive
same,outcome,[16],inactive
CCOc1ccc(NC(N)=O)cc1,outcome,[1],inactive
same,outcome,[2],inactive
same,outcome,[3],inactive
same,outcome,[4],inactive
same,outcome,[5],inactive
same,outcome,[6],inactive
same,outcome,[7],inactive
same,outcome,[8],inactive
same,outcome,[17],inactive
same,outcome,[9],inactive
same,outcome,[18],inactive
same,outcome,[11],inactive
same,outcome,[12],inactive
same,outcome,[13],inactive
same,outcome,[19],inactive
same,outcome,[14],inactive
same,outcome,[15],inactive
